This is a sample that favours compounds with a hit; in the whole collection about 11% have one here.
HP1b chromo inh: HP1-beta chromodomain-methylated histone interaction inhibition | P83916 | 0.56% of 390,000 active | AID 540317 | AlphaScreen HP1-beta / biotin-H3K9me3 peptide binding | Potency, µM (titrated, usually from 114 µM), without a hit: at the top dose activity change, negative = inhibition, actives largely listed as inhibitors; further: nearly all actives have a fitted effect of over 70% in size
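HP1-beta protein (50 nM final) preincubated 30 min at room temperature with biotinylated H3(1-18)K9me3 peptide (50 nM) in PBS pH 7.4, 0.01% Tween-20, then compound added for 30 min. AlphaScreen streptavidin donor/nickel chelate acceptor beads (10 ug/mL final), 30 min dark, luminescence read.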
BAZ2B inh: blocks human BAZ2B. 4.4% of 360,000 active. AID 504333. AlphaScreen BAZ2B-H3K14Ac peptide displacement. Q9UIF8. Potency, µM (top dose mostly 114 µM), for inactives: top-dose activity change, negative = inhibition, actives largely listed as inhibitors; further: on the % scale 0 is the no-effect control and ±100 the full control effect; nearly all actives have a fitted effect of over 60% in size
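Compounds, titrated to a top concentration of 110 uM, were incubated 30 min at room temperature with preformed BAZ2B/acetyl-K14 H3 peptide complex (50 nM each). Proximity signal was measured by AlphaScreen after 20 min with beads.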
L3MBTL1 inh: inhibitors of human L3MBTL1; Q9Y468; AID 485360; 0.66% of 230,000 active; Potency, µM (series often up to 57.1 µM), for the others: top-dose activity, negative = inhibition, most hits filed as inhibitors; AlphaScreen L3MBTL1–H3K9me1 peptide binding; further: on the % scale 0 is the no-effect control and ±100 the full control effect; nearly all actives have a fitted effect of over 60% in size
Target sequence (Q9Y468 whole entry, looked up): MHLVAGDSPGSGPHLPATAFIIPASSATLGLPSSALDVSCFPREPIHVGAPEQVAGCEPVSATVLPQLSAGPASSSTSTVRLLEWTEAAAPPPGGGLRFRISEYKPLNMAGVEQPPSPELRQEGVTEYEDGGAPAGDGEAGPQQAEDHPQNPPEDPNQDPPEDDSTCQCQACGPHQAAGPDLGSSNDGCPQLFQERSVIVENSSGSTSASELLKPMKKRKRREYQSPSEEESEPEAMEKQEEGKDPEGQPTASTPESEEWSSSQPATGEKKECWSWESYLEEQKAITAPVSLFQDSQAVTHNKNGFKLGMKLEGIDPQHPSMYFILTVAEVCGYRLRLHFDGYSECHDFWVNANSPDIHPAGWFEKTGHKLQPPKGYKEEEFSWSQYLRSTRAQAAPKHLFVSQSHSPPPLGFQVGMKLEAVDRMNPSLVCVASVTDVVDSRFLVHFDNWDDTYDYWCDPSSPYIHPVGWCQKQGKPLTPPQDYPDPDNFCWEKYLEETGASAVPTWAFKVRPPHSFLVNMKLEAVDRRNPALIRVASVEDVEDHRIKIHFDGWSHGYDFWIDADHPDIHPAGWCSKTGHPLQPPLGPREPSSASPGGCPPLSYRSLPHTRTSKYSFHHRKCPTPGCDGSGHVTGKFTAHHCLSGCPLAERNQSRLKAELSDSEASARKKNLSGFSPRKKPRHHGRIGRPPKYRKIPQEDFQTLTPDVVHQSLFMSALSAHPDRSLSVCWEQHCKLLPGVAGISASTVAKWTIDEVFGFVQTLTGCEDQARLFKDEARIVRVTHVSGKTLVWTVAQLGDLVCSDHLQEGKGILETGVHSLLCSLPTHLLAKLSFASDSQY
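Read-out is AlphaScreen signal from streptavidin donor and nickel chelate acceptor beads (10 ug/mL final each) bridging L3MBTL1 (50 nM) and biotinylated K9-monomethylated H3(1-15) peptide (75 nM), after 30 min compound exposure at room temperature.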
G9a block: inhibitors of human histone lysine methyltransferase G9a. G9a H3K9 monomethylation, AlphaScreen, 2 h. 8.8% of 350,000 active. Q96KQ7. Potency, µM (series often up to 102 µM), for inactives: at the highest dose activity, negative = inhibition, most hits filed as inhibitors. AID 504332; further: on the % scale 0 is the no-effect control and ±100 the full control effect; nearly all actives have a fitted effect of over 75% in size
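Using a bead-based AlphaScreen, monomethylated H3K9 product from 2 h room-temperature reactions (G9a 20 nM, peptide 500 nM, SAM 20 uM) was detected with 0.5 ug/mL rabbit anti-H3K9me1 antibody.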
JMJD2A Tudor: JMJD2A Tudor domain (human) inhibition; O75164; AlphaScreen JMJD2A-Tudor / H3K4me3 peptide binding; Potency, µM (titrated, usually from 114 µM), without a hit: at the highest dose activity change, negative = inhibition, actives largely listed as inhibitors; 4.4% of 390,000 active; AID 504339; further: on the % scale 0 is the no-effect control and ±100 the full control effect; nearly all actives have a fitted effect of over 50% in size
Starred values were filed as active, the others as inactive; ? = inconclusive; nt = no result shown; [ ] = another dose, or the depositor's remark. The call rests on the fitted dose curve; in most records, active means well fitted inhibition curve with a large enough effect; inconclusive means small, poorly fitted or top-dose-only effect; inactive means no such curve, though single readings can be large or run the other way. Potency means the concentration at half of the fitted maximal effect.

SMILES | HP1b chromo inh | BAZ2B inh | L3MBTL1 inh | G9a block | JMJD2A Tudor
Cn1nnnc1Sc1ncnc2scc(-c3cccc(N)c3)c12 | nt | nt | nt | nt | -31.5%
O=C(O)c1ccc(/C=N/n2cc(-c3ccccc3)[nH]c2=S)cc1 | 41.1% | -13.3% | 10.9% | nt | 2.82µM*
CC(C)(c1cc(Cl)c(O)c(CN2CCOCC2)c1)c1cc(Cl)c(O)c(CN2CCOCC2)c1 | -14.3%[57 µM] | nt | nt | nt | -33.1%
Cc1[nH]n(-c2ccc(Cl)cc2)c(=O)c1C=Nc1ccc(S(=O)(=O)N2CCOCC2)cc1 | -5.7% | -33.6% | -12.6% | 50.1µM* | -29.2%
Cc1ccc(N=Cc2c(O)n(-c3ccc4c(c3)OCO4)c(=O)c3ccccc23)cc1 | 8.0% | -7.1% | nt | 5.6%[12.7 µM] | -0.7%
COc1ccc(-c2csc(Nc3cc(C)ccn3)n2)cc1OC | -36.4% | ? | -13.9% | 39.8µM* | ?
O=C(COc1ccc(/C=C\[N+](=O)[O-])cc1)N1CCOCC1 | 19.7% | -12.5% | 46.8% | 10µM* | -25.9%
O=C(NCCc1csc(-c2ccccc2)n1)c1ccc(Br)o1 | 29.2% | -2.8% | -5.3% | 0.9%[59 µM] | 0.0%
CCOC(=O)c1cnc(-n2[nH]c(C)cc2=O)[nH]c1=O | 50.1µM* | 1.78µM* | 3.16µM* | ? | 2.82µM*
Cc1sc(NC(=O)CSc2n[nH]c(N)n2)c(C#N)c1C | -3.1%[57 µM] | nt | nt | nt | -30.6%
Cc1ccnc2nc(C(=O)Nc3nc4ccccc4s3)nn12 | 14.6% | -0.2% | -0.8% | 5.4%[59 µM] | 15.8µM*
Cc1ccc(NC(=O)NCCOCCn2c(=O)oc3ccccc32)c(C)c1 | 11.5% | -0.3% | nt | -1.4%[59 µM] | -15.4%
CCc1cc2c(CN(C)Cc3ccccc3F)cc(=O)oc2cc1O | -6.2% | -4.6% | nt | 50.1µM* | -25.3%
COCCCN(C(=S)NC(=O)c1ccc(Br)cc1)c1c(N)n(Cc2ccccc2)c(=O)[nH]c1=O | -13.8% | -9.5% | -2.7% | 50.1µM* | -24.8%
Cc1cccc(-n2c(=O)c3ccccc3n(Cc3ccc(F)cc3)c2=O)c1 | 15.5% | -2.5% | nt | 10.7%[59 µM] | 8.2%
FC(F)(F)c1cccc(-c2nnc3ccc(C(F)(F)F)cn23)c1 | 8.3% | -33.9% | 0.7% | 35.5µM* | -12.7%
C/C(=N\N=C1\NC(=O)CC(C(=O)O)S1)c1cccs1 (stereo not given) | 16.3% | -7.8% | 4.1% | -8.9%[0.0925 µM] | 3.3%
Cc1cc(-c2ccccc2)nc2oc(C(=O)NN)c(N)c12 | 36.6% | -20.2% | -8.2% | 24.1%[59 µM] | -20.7%
Clc1cccc(CSc2ccc(-c3ccco3)nn2)c1 | 9.0% | 8.8% | nt | 15.8µM* | 71.5%
O=C(CN1CCCC1)NC(c1ccccc1)c1ccccc1 | ? | -0.5%[0.457 µM] | 3.98µM* | 10µM* | 1.41µM*
COc1cc(/C=N/N=C2/SCC(=O)N2c2ccc(O)cc2)ccc1O | -10.4% | -9.8% | nt | -17.2% | 8.91µM*
CCOC(=O)c1cnc2ccc(OC)cc2c1Nc1ccc2c(c1)OCCO2 | -16.1% | ? | -24.9% | ? | ?
Cc1cccc(C)c1Nc1c(-c2cccs2)nc2ncccn12 | -7.0% | ? | nt | -27.7%[59 µM] | -10.3%
Cc1oc(C(=O)O)cc1COc1cccc2cccnc12 | 14.3% | 39.8µM* | 28.2µM* | 79.4µM* | 79.4µM*
O=C(CC(c1ccc(F)cc1)c1ccco1)N1CCOCC1 (stereo not given) | 47.5% | 11.7% | 14.1% | -29.2% | -13.1%
O=C(Nc1ccccc1)N1CC2(CCN(C(=O)c3ccncc3)CC2)C1 | nt | nt | nt | 8.1%[12.7 µM] | nt
COCCCNCCOc1ccc(C)cc1[N+](=O)[O-] | ? | ? | 8.9% | 14.1µM* | 1µM*
NC(=O)c1nsc(C(=O)N(c2ccccc2)C(C(=O)NCC2CCCO2)c2cccs2)c1N (stereo not given) | 12.4% | -4.9% | 2.0% | -9.2% | -6.4%
COc1ccc(C(NC(C)=O)c2cc(Cl)c3cccnc3c2O)cc1OC (stereo not given) | 30.2% | 28.2µM* | -5.3% | 8.7% | 56.2µM*
O=C(CSc1ncn[nH]1)Nc1ccccc1C(=O)O | 10.6% | -5.3% | 4.6% | 22.2%[59 µM] | -14.1%

Screening results as filed in PubChem BioAssay.
